Assay outcomes as filed in PubChem.
Luc counter: Kinase-Glo luciferase inhibition (counter-screen). Kinase-Glo luciferase, ATP luminescence, 8 min. Potency, µM (titrated, usually from 38.3 µM), for inactives: at the highest dose activity change, negative = inhibition, actives largely listed as inhibitors. 200,000 compounds, 0.28% hits. AID 1379; also: nearly all actives have a fitted effect of over 60% in size
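Inhibition of Kinase-Glo luciferase light generation was assessed at 10 uM ATP in pH 7.2 imidazole buffer, with luminescence measured after eight minutes at ambient temperature.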
Gal4-VP16 FLuc: counter-screen for ROR gamma inhibitors: Gal4-VP16 reporter; Potency, µM (top dose mostly 53.6 µM), without a hit: top-dose activity, negative = inhibition, actives largely listed as inhibitors; Drosophila S2 Gal4-VP16 UAS-luciferase, luminescence, 20 h; 310,000 compounds, 3.5% hits;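 also: Gal4-VP16 expression switched on by copper sulfate through the metallothionein promoter; nearly all actives have a fitted effect of over 50% in size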
RORgamma inh: inhibitors of mouse ROR gamma transcriptional activity. P51450. Drosophila S2 Gal4-RORgamma UAS-luciferase reporter, 20 h. 310,000 compounds, 5.4% hits. Potency, µM (top dose mostly 53.6 µM), for inactives: top-dose activity change, negative = inhibition, most hits filed as inhibitors. AID 2551; also: nearly all actives have a fitted effect of over 60% in size
Target sequence (P51450 whole entry, looked up, the tested form may be a part): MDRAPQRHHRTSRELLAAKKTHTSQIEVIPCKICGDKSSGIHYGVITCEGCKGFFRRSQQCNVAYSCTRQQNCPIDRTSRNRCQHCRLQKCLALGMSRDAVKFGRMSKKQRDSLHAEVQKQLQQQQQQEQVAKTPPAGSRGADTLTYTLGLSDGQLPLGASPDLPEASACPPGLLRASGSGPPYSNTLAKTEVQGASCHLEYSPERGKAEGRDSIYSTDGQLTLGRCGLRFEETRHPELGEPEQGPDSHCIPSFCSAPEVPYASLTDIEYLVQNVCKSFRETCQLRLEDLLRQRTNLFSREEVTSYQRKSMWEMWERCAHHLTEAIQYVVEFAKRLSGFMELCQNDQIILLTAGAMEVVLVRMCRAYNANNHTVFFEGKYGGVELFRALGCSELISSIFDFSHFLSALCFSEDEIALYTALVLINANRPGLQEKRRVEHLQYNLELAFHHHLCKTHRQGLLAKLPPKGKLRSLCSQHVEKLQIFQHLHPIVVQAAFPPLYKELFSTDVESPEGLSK
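Compounds are pin-transferred onto Drosophila Schneider cells expressing a copper-inducible Gal4–ROR gamma transactivation domain fusion. After 1 hr, copper sulfate is added to 700 uM final; luciferase is read 20 hr later.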
An asterisk follows results filed as active; ? = inconclusive; nt = no result given; [ ] = remark or other dose. Compounds with a hit are over-represented: about 6.4% of the library has one in this group of screens. Calls follow the shape of the dose curve; as a rule, active = well fitted curve in the direction sought with a large enough effect; inconclusive = small, poorly fitted or top-dose-only effect, or another doubt; inactive = no such curve, though single readings can be large; an effect the other way counts as inactive or inconclusive. % is scaled to controls: 0 for no effect and ±100 for the full control effect; potency is read from the fitted curve at half-maximal effect.

SMILES	Luc counter	Gal4-VP16 FLuc	RORgamma inh
COc1ccccc1Nc1nc(-c2sc(NC(=O)c3ccccc3)nc2C)cs1	-18%	-1%	-39%
O=C(CN1C(=O)S/C(=C\c2ccc(F)cc2)C1=O)Nc1cccc(S(=O)(=O)NCc2ccco2)c1	-11%	-2%	5%
Cc1cccc(C2=N[C@@H](CC(C)C)CO2)c1	-9%[39.9 µM]	-12%[96.6 µM]	?
CO[C@@H]1COC(=O)CC=C[C@@H](C)[C@@H]2C=C[C@@H](O)[C@@H](COC(=O)C/C=C\[C@H]1C)O2	nt	-3%[10 µM]	30%[10 µM]
COc1ccc(CCC(C)N2CCOCC2)cc1 (centres undefined)	nt	0%	0%
CCNC(=S)N(Cc1cccs1)Cc1cc2cc(OCC)ccc2[nH]c1=O	1%	-6%	?
COc1ccc(C2/C=C\CN(C(=O)CC(C)(C)C)C(C)C(=O)N2Cc2ccc(F)cc2)cc1 (centres undefined)	nt	-3%	?
COCCNC(=S)N/N=C/c1c2ccccc2cc2ccccc12	nt	?	7.1µM*
C/C(=N\NC(=O)c1cc(Br)ccc1O)c1cccs1	-7%	?	10µM*
N[C@@H](CO)c1nnc([C@H](Cc2ccc(O)cc2)NC(=O)C2CCNCC2)o1	nt	1%	0%
CC1CCCN(c2ccc3nc4ccccc4c(=O)n3n2)C1 (centres undefined)	?	4.5µM*	8.9µM*
COc1cc2cc(CN(CCc3ccccc3C)C(=S)NCCCN(C)C)c(=O)[nH]c2cc1OC	2%	?	-28%
Cc1ccc(C)c(-n2cc(CNCCCn3cccn3)c(-c3ccccc3)n2)c1	-1%	-7%	10µM*
CCn1ncc(NC(=S)NCCc2ccc(OC)c(OC)c2)c1C(N)=O	1%	9%	-14%
CCCN(C(=O)CSc1nnnn1-c1ccccc1OC)C1CCS(=O)(=O)C1 (centres undefined)	nt	3%	12%
CCN(CC)S(=O)(=O)c1ccc(C(=O)Nc2cc(C)on2)cc1	nt	-2%	0%
COc1ccc(C(=O)Nn2c(SCC(=O)c3ccc(Cl)cc3)nc3ccccc3c2=O)cc1	-21%	?	11µM*
CC(C)CCn1c(COc2ccccc2)n[nH]c1=S	1%	?	1.1µM*
O=C(N/N=C/c1ccc2ncccc2c1)c1ccco1	?	?	7.9µM*
Cc1cccc(NC(=S)NCC(C)CSc2ccc(Cl)cc2)c1 (centres undefined)	1%	5.6µM*	3.2µM*
O=[N+]([O-])c1ccc2c(c1)S(=O)(=O)C=C2	nt	?	0.63µM*
COC(=O)CN1C(=O)[C@@H]2[C@H](C1=O)[C@@H]1CC(C(=O)OC)=C[C@@H](C(=O)OC)C3C1=C(C(=O)[C@]3(C)NC(=O)c1ccccc1)[C@@H]2C (some centres undefined)	nt	-15%	-9%
Cc1ccc(S(=O)(=O)N2CCC(C(=O)OCc3ccc([N+](=O)[O-])cc3)CC2)cc1	-2%	-12%	4%
CN(C)c1cccc(C(=O)N2CCCC(CCC(=O)NCc3ccccc3F)C2)c1 (centres undefined)	nt	-1%	13%
CCN(CC)C(=O)c1ccc(Nc2nnc(C)c3ccccc23)cc1	11µM*	-2%	?
SMILES	Luc counter	Gal4-VP16 FLuc	RORgamma inh
N/C(=N\OC(=O)CCC1CCCCC1)c1ccc([N+](=O)[O-])cc1	-1%	24%	45%
O=C(OCc1nnc(-c2ccccc2)o1)c1ccc2c(c1)OCCO2	-2%	5%	-30%
CCOCc1c(C(=O)OCC(=O)Nc2ccc(C)c(S(=O)(=O)N(C)C)c2)oc2ccccc12	3%	?	?
Cc1ccc(C(=O)Nc2ccon2)cc1S(=O)(=O)N1CCOCC1	-5%	?	11µM*
CC1CC(=O)N(CC(=O)NCc2ccc(F)cc2)c2ccccc2S1(=O)=O (centres undefined)	nt	0%	-21%
COc1ccc(NC(=O)NCCC2=CCCCC2)cc1	-1%	-5%	-1%
COc1ccc(/C=N/NC(=O)c2cc(-c3ccc(Cl)cc3)n[nH]2)cc1OC	-5%	nt	nt
COc1ccc(OC)c(S(=O)(=O)N2CCCC2C(=O)NC(C)c2ccccc2)c1 (centres undefined)	nt	-6%	-2%
COc1ccccc1NC(=S)NC1CCCCCC1	nt	4µM*	6.3µM*
CC/C(C)=N/NC(=S)NCc1ccco1	-2%	?	10µM*
CC1CN(C(=S)c2cccc([N+](=O)[O-])c2)CC(C)O1 (centres undefined)	1%	7%	2%
COc1ccccc1-c1nc(-c2ccccc2)[nH]c(=O)c1C#N	7%	-12%	14%
Cc1ccc(S(=O)(=O)Nc2n[nH]nc2C(=O)NC2CCCCC2)cc1	1%	8%	9%
CC(=O)c1ccc(OCc2ccc(C(=O)c3ccccc3)cc2)cc1	-3%	?	?
COc1ccccc1NC(=O)Cn1nc(-c2ccc(Cl)cc2)c2ccccc2c1=O	-1%	12%	?
O=C(Nc1ncc(Br)s1)C(Cc1ccccc1)n1cccc1 (centres undefined)	-2%	?	13µM*
CCOc1cc(NC(=S)Nc2ccccc2)c(OCC)cc1NC(=O)c1ccc(OC)cc1	-1%	11µM*	4µM*
CCN1CCCc2cc(CN(CCN3CCOCC3)C(=S)Nc3ccc(OC)c(OC)c3)ccc21	0%	-1%[10 µM]	-1%
COc1ccc(/C=N\NC(=O)c2c(C)nc3ccc(Br)cn23)cc1	-1%	-102%	10µM*
COc1cccc(OCc2nc3ccccc3[nH]2)c1	?	-7%	?
Cc1ccccc1-n1c(=O)n(CCc2ccccc2)c(=O)c2[nH]cnc21	nt	-15%	3%
COc1cccc(-c2cc(=O)c3cc(NC(=O)c4cccnc4)ccc3[nH]2)c1	3%[39.9 µM]	-1%	11%
COc1cccc(CC2(CO)CCN(Cc3cccn3-c3cccnc3)CC2)c1	2%	-4%	15%
Cc1ccc(C)c(OCc2cc(C(=O)N(C)Cc3nccn3C)no2)c1	nt	-6%	-10%
c1ccc(C2Nc3ccccc3-c3nc4ccccc4n32)cc1 (centres undefined)	-3%	10%	0%
SMILES	Luc counter	Gal4-VP16 FLuc	RORgamma inh
CCC1(C)C(Nc2c(C)cccc2C)=NC(=S)N1c1ccc(NC(C)=O)cc1 (centres undefined)	nt	-12%	44%
COCCNC(=O)COc1ccc(OCCNC[C@@H](O)COc2ccccc2)cc1	3%	-3%	3%
Nc1ncc(-c2ccccc2)n1CC1CCCO1 (centres undefined)	1%	?	13µM*
CCC1(C)Cc2nc3[nH]c(=S)n(-c4ccc(C)cc4)c(=O)c3cc2CO1 (centres undefined)	3%	14µM*	1.3µM*
C=C(C)C(=O)OCCCCCC	nt	0%	-33%
Cc1ccc(NC2CCCN(C(=O)c3ccoc3)C2)cc1C (centres undefined)	nt	1%	20%
Cc1cc(C)nc(SCc2ccc(F)cc2)n1	-3%	2%	0%
Brc1ccc(/C=N/Nc2nncc(-c3ccccc3)n2)o1	-1%	-6%	3.5µM*
C/C(=N\NC(=O)CCCNc1ccc(C)cc1)c1ccccn1	-2%	13µM*	2.2µM*
CCOc1ccc(-n2c(N)c(C(=O)NCc3ccco3)c3nc4ccccc4nc32)cc1	-3%	1%	?
COc1ccc(CC(=O)NCC(=O)Nc2ccccc2Br)cc1	nt	6%	1%
Cn1c(CNC(=O)c2ccco2)nnc1SCC(=O)c1ccc(F)cc1	nt	5%	1%
CCN1C(=O)S/C(=C/c2ccc(Sc3nc4ccccc4[nH]3)o2)C1=O	-2%	3.2µM*	5.6µM*
